Source: PubChem BioAssay

assay: JC-1 mitochondrial signal, unstimulated MM1S myeloma – cell-based, JC-1 fluorescence, 24 h, 100 nL compound, profiling panel (AID 1170); conditions: MM1S mitochondrial potential, higher = more signal; also: test concentration not given here

| SMILES | z-score |
| --- | --- |
| Cc1ccc(N2C(=O)c3ccccc3[C@@H](C(=O)NC3CC3)[C@@H]2c2ccc(CO)cc2)nc1 | -0.446 |
| CCCCC(CC)C(O)C1C=CC2C(=O)N(Cc3ccccc3)C(=O)C2N1n1cnnc1 (stereo unspecified) | 0.533 |
| C[C@H]1NC(=O)[C@@]23C(=O)N[C@@H](Cc4ccccc4)C2[C@H](C)[C@@]2(C)O[C@H]2C3/C=C/C/C=C\CNC(=O)[C@@H]2CCCN2C1=O (stereo partly specified) | -0.507 |
| CC(=O)n1cc(C(O)C2C=CC3C(=O)N(c4ccccc4)C(=O)C3N2Nc2ccc([N+](=O)[O-])cc2)c2ccccc21 (stereo unspecified) | 0.0885 |
| C[C@@]1([C@@H](NC(=O)c2ccc(-c3ccccc3)cc2)c2ccc(Cl)cc2)C[C@H]1C1CCCCC1 | -2.73 |
| C=CCNC(=O)[C@@H]1[C@H]2C(=O)O[C@H](c3ccccc3)[C@H](c3ccccc3)N2[C@H](c2ccc(O)cc2)[C@@]12C(=O)Nc1ccc(C#CCNC(N)=O)cc12 | 0.435 |
| C=C(/C(=C/C[C@H](OC(C)=O)c1ccccc1OCCO)c1cnc2ccccc2c1)C(C)C | -0.685 |
| COc1ccc(/C=C/C=O)cc1 | -0.0737 |
| COCCOC(=O)N1C(=O)[C@@]2(c3cc(C#Cc4ccc(OC)cc4)ccc31)[C@H](c1ccc(OCCO)cc1)N1[C@H](c3ccccc3)[C@H](c3ccccc3)OC(=O)[C@H]1[C@@H]2C(=O)N1CCN(c2ncccn2)CC1 | -0.857 |
| COc1ccc(CCNC(=O)[C@@]2(Sc3ccc(C)cc3)CC(=O)N(C3Cc4ccccc4C3)[C@@H]2c2ccc(CO)cc2I)cc1 | -0.565 |
| COc1ccc([Si](C)(C)[C@@H]2[C@@H](CC(=O)N3CCC[C@H]3CO)O[C@]3(C(=O)N(c4ccccc4)c4ccccc43)[C@H]2C)cc1 | -0.544 |
| COc1ccc(C#Cc2ccc3c(c2)[C@]2(C(=O)N3)[C@H](C(=O)NC[C@H](O)c3ccccc3)[C@H]3C(=O)O[C@H](c4ccccc4)[C@H](c4ccccc4)N3[C@@H]2c2ccc(O)cc2)cc1 | -1.57 |
| CC(C)C[C@@H]1NC(=O)[C@@H]2C[C@H](C(=O)O)[C@H](c3cccc(OCCO)c3)N2C1=O | 0.897 |
| CC#CC(=O)Oc1ccccc1C=CC(=O)OCC | -0.259 |
| CO[C@H]1O[C@H](CO)[C@@H](OC(=O)Nc2ccccc2)[C@H](OC(=O)Nc2ccccc2)[C@@H]1OC(=O)Nc1ccccc1 | 0.0816 |
| COCCOC(=O)N1C(=O)[C@@]2(c3ccccc31)[C@H](C(=O)N1CCc3cc(OC)c(OC)cc3C1)[C@H]1C(=O)O[C@H](c3ccccc3)[C@H](c3ccccc3)N1[C@@H]2c1ccc(OCCO)cc1 | -0.483 |
| O=C1N(Cc2ccccc2)c2ccccc2[C@@H]2OC(c3ccc(OCCCO)cc3)=N[C@]12CCS(=O)(=O)c1ccccc1 | -0.605 |
| C=C(CCCC)C(=O)CC[C@@H](OC(=O)c1ccccc1-c1ccccc1C(=O)O)c1ccc(OCCO)cc1 | -0.137 |

| SMILES | z-score |
| --- | --- |
| NC(=O)N1C(=O)C2C(C1=O)C1C=C(c3ccc(CO)cc3)C2C(c2cccs2)N1Cc1cccc(OC(F)(F)F)c1 (stereo unspecified) | -1.67 |
| COc1ccc([C@H]2OC[C@@H]3C[C@@H](Cc4ccccc4)C(=O)N32)cc1 | -0.0676 |
| NC(=O)NCC#Cc1ccc2c(c1)[C@]1(C(=O)N2)[C@H](c2ccccc2OCCO)N2[C@H](c3ccccc3)[C@H](c3ccccc3)OC(=O)[C@H]2[C@@H]1C(=O)Nc1nc2ccccc2s1 | -1.73 |
| COc1ccc(C(=O)Nc2ccc(CN3C(=O)[C@]4(O[C@H](CCO)[C@@H]([Si](C)(C)c5ccc(OC)cc5)[C@@H]4C)c4ccccc43)cc2)cc1 | -2.28 |
| C#C[C@H](O[Si](C#Cc1ccc(Oc2ccccc2)cc1)(C(C)C)C(C)C)c1ccccc1 | -1.34 |
| COc1ccc([Si](C)(C)[C@H]2[C@H](CCO)O[C@@]3(C(=O)N(Cc4ccc(N(C=O)c5ccccc5)cc4)c4ccccc43)[C@@H]2C)cc1 | -1.88 |
| CC(=O)NCCCC[C@@H]1NC(=O)[C@H]2C[C@@H](C(=O)NCCCCCCNC(=O)CS)[C@@H](c3ccc(O)cc3)N2C1=O | -0.213 |
| C=CCNC(=O)[C@H]1[C@@H]2C(=O)O[C@@H](c3ccccc3)[C@@H](c3ccccc3)N2[C@@H](c2ccccc2OCCO)[C@]12C(=O)Nc1ccc(C#CCCO)cc12 | -0.31 |
| O=C1O[C@@H](c2ccccc2)[C@@H](c2ccccc2)N2[C@@H](c3ccccc3OCCO)[C@]3(C(=O)Nc4ccc(C#CC5=CCCCC5)cc43)[C@@H](C(=O)N3CCCCCCC3)[C@H]12 | -1.75 |
| C=C[C@@H](COC(=O)OC(C)(C)C)N(Cc1ccc(OC)cc1)S(=O)(=O)c1ccc(Br)cc1 | 0.101 |
| C=C(/C(=C/C[C@H](OC(C)=O)c1ccc(CO)o1)c1cc(C(=O)OC)ccc1OC)C(C)C | -0.227 |
| COc1ccc(CCNC(=O)[C@@]2(Sc3ccc(C)cc3)CC(=O)N(C(C)C)[C@@H]2c2ccc(CO)cc2I)cc1 | -0.942 |
| COc1ccc(CCNC(=O)[C@@]2(C)c3ccccc3C(=O)N(C(C)C)[C@H]2c2ccc(CO)cc2)cc1 | -0.03 |
| CC(C)N1C(=O)[C@@]2(Cc3ccccc31)c1ccccc1C(=O)N(Cc1ccccc1Cl)[C@H]2c1ccc(CO)cc1 | -1.76 |
| C=CCOC(=O)[C@H]1[C@@H]2C(=O)O[C@@H](c3ccccc3)[C@@H](c3ccccc3)N2[C@@H](c2ccc(OCCOC(=O)[C@H]3C[C@H]4C(=O)N[C@@H](CCCCN(C)C)C(=O)N4[C@H]3c3ccc(O)cc3)cc2)[C@]12C(=O)Nc1ccc(I)cc12 | 0.192 |
| CC(C)OC(=O)C=C1C[C@@H](c2ccccn2)O[C@@H](c2ccccn2)O1 | -0.816 |
| COC(=O)[C@@]1(Cc2ccc(OC)cc2)[C@H]2c3cc(C(=O)N(C)C)n(CCc4ccccn4)c3C[C@H]2CN1C(=O)c1ccccc1 | -1.35 |
| COC(=O)[C@@]1(Cc2ccccc2)N=C(c2ccc(OCCCO)cc2)O[C@H]1c1ccccc1 | -0.354 |
